{"source": "PubChem BioAssay (NCATS)", "key": {"[1]": {"assay": "Primary qHTS for Huh7 cytotoxicity: counterscreen for inhibitors of MERS-S pseudotyped particle cell entry (AID 1479147)"}, "[2]": {"assay": "Primary qHTS for inhibitors of MERS-S pseudo-typed particle cell entry (AID 1479149); also: nearly all actives have a fitted effect of over 60% in size; also: potency is read from the fitted curve at half-maximal effect"}, "[3]": {"assay": "Primary qHTS for Vero E6 cytotoxicity: counterscreen for inhibitors of SARS-S pseudo-typed particle cell entry (AID 1479150)"}, "[4]": {"assay": "Primary qHTS for inhibitors of La Crosse Virus (LACV) - induced cell death in SH-SY5Y cells (AID 1508616; active = well fitted curve in the direction sought with a large enough effect; an effect the other way counts as inactive or inconclusive;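 also: top concentration of the series differs between compounds; higher means more rescue of cells from virus-induced death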)", "in_short": "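Luminescent ATP readout (ATPLite 1step, 5 min room temperature) measured rescue from LACV-induced death after 6 days of infection at 0.01 MOI; normalized to infected DMSO wells and uninfected DMSO wells.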"}, "[5]": {"target": "Calcium and integrin-binding protein 1 (Homo sapiens) (UniProt Q99828)", "sequence (Q99828 whole entry, looked up)": "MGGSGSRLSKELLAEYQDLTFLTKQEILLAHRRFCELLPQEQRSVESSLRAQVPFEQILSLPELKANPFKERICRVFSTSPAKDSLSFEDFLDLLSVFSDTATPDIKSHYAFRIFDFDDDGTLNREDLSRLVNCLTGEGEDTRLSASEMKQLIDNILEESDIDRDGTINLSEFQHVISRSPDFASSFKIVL", "assay": "Primary qHTS for Identification of Calcium Integrin Binding Protein 1 (CIB1) Competitor (AID 1508620; active = well fitted curve in the direction sought with a large enough effect; an effect the other way counts as inactive or inconclusive;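 also: GST tagged CIB1 binding a fluorescein labelled alphaIIb integrin peptide tracer; top concentration of the series differs between compounds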)", "in_short": "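CIB1-GST (1 uM final) and compound incubated 15 min at room temperature before adding FITC-alphaIIb peptide tracer (100 nM final). Competition for binding read by fluorescence polarization (ex 480, em 540) after another 15 min at room temperature.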"}, "[6]": {"assay": "A High-Content qHTS Against Drug Library for the Identification of Small Molecules that Inhibit DYT1 Early Onset Primary Dystonia-Associated Cell Pathology (AID 1645839); also: potency is read from the fitted curve at half-maximal effect", "in_short": "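In this high-content image screen, delE TorsinA mislocalization in inducible Flp-In 293 cells is scored as %pathology, with cell count serving as the counterscreen. Compound exposure lasts 48 h under tetracycline induction in reduced-serum medium.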"}, "[7]": {"target": "Cytochrome P450 2D6 (Homo sapiens) (UniProt P10635)", "sequence (P10635 whole entry, looked up)": "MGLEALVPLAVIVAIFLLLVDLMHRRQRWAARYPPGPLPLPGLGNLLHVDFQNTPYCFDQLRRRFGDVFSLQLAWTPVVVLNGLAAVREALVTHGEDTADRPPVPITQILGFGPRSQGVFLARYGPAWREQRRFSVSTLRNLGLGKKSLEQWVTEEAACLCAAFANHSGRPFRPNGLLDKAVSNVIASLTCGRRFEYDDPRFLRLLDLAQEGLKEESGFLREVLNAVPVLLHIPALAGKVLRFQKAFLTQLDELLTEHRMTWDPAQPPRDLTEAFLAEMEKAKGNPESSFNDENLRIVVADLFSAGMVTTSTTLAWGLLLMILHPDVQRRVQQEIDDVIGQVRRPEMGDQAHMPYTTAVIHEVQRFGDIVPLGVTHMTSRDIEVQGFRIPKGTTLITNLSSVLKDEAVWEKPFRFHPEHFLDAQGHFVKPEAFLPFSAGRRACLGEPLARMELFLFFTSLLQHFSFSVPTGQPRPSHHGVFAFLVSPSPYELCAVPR", "assay": "Cytochrome P450 family 2 subfamily D member 6 (CYP2D6) small molecule antagonists: luciferase biochemical (cell-free) qHTS assay (AID 1645840; active = well fitted curve in the direction sought with a large enough effect in the repeat runs; an effect the other way counts as inactive or inconclusive; also: nearly all actives have a fitted effect of over 55% in size; also: potency is read from the fitted curve at half-maximal effect)", "in_short": "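P450-Glo luminescent screen: recombinant CYP2D6 enzyme–proluciferin substrate mix preincubated with compound 10 min at room temperature, then NADPH regeneration added for 1 h at room temperature. Detection reagent added for 20 min; luciferin light read as relative luminescence units.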"}, "[8]": {"target": "Cytochrome P450 3A4 (Homo sapiens) (UniProt P08684)", "sequence (P08684 whole entry, looked up)": "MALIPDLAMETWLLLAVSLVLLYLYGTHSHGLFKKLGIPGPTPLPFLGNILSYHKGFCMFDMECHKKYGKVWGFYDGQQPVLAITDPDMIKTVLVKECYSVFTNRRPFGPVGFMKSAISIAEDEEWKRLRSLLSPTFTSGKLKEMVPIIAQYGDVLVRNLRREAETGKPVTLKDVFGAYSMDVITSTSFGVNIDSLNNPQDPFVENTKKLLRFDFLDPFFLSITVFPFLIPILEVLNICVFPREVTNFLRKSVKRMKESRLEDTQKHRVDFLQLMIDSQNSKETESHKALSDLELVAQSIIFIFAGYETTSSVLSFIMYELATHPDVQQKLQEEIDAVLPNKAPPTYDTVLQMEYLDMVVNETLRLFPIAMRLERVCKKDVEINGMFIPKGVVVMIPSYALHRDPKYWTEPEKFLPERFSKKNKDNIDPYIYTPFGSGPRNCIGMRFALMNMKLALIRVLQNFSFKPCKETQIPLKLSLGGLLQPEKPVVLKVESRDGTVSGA", "assay": "Cytochrome P450 family 3 subfamily A member 4 (CYP3A4) small molecule antagonists: luciferase qHTS assay (AID 1645841; active = well fitted curve in the direction sought with a large enough effect in the repeat runs; an effect the other way counts as inactive or inconclusive; also: nearly all actives have a fitted effect of over 45% in size)", "in_short": "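Luminescent CYP3A4 activity readout: compounds plus enzyme-substrate mix 10 min at room temperature, reaction started with NADPH regenerating system for 1 h, stopped with detection reagent, read after 20 min. Ketoconazole served as control.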"}, "[9]": {"target": "Cytochrome P450 2C9 (Homo sapiens) (UniProt P11712)", "sequence (P11712 whole entry, looked up)": "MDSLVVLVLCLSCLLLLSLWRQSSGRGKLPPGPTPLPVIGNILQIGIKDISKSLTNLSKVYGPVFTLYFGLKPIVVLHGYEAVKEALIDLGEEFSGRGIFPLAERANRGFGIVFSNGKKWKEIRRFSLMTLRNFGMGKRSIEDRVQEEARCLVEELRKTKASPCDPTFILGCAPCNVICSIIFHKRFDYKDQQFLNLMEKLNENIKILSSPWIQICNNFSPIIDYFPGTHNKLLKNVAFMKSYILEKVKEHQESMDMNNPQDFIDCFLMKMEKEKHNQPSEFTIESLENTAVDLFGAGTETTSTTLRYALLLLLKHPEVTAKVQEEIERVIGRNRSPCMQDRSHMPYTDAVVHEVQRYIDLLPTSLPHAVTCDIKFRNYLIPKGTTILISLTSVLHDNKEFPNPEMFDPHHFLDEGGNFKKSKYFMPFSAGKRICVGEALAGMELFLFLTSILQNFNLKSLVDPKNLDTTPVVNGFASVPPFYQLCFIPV", "assay": "Cytochrome P450 family 2 subfamily C member 9 (CYP2C9) small molecule antagonists: luciferase biochemical (cell-free) qHTS assay (AID 1645842; active = well fitted curve in the direction sought with a large enough effect in the repeat runs; an effect the other way counts as inactive or inconclusive; also: nearly all actives have a fitted effect of over 55% in size; also: potency is read from the fitted curve at half-maximal effect)", "in_short": "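Luminescence, after 20 min with luciferin detection reagent, reflected CYP2C9 turnover during a 1 h NADPH-driven reaction at 37C. Enzyme-substrate mix contained 0.4% bovine serum albumin and was preincubated with compound 10 min at room temperature.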"}, "[10]": {"assay": "Cytotoxicity counterscreen for inhibitors of SARS-CoV-2 cell entry (AID 1645845); also: nearly all actives have a fitted effect of over 50% in size", "in_short": "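48 h compound treatment (after 1 h preincubation), HEK293-ACE2 cells, 37 C/5% CO2; ATP luminescence endpoint; normalized to cell wells and media blanks.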"}, "[11]": {"assay": "Primary qHTS to identify inhibitors of SARS-CoV-2 cell entry (AID 1645846); also: nearly all actives have a fitted effect of over 45% in size", "conditions": "activity change, negative = inhibition: at 57.1 µM (top of the series) unless noted", "in_short": "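Entry measured by luciferase signal 48 h after adding SARS-CoV-2-S pseudotyped MLV particles to HEK293-ACE2 cells preincubated 1 h with compounds. Normalisation: bald particles and spike particles.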"}, "[12]": {"assay": "Primary qHTS for small molecule stabilizers of the endoplasmic reticulum resident proteome: Secreted ER Calcium Modulated Protein (SERCaMP) assay (AID 1508630; active = well fitted curve in the direction sought with a large enough effect; an effect the other way counts as inactive or inconclusive)", "in_short": "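GLuc-SERCaMP-expressing SH-SY5Y cells, pretreated 16 h with compound, are challenged with thapsigargin to empty ER calcium stores; after 4 h, coelenterazine is added directly to the medium and luminescence is imaged.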"}, "[13]": {"target": "Calcium and integrin-binding protein 1 (Homo sapiens) (UniProt Q99828)", "assay": "Validation qHTS for Identification of Calcium Integrin Binding protein 1 (CIB1) Competitor (AID 1508618; active = well fitted curve in the direction sought with a large enough effect; an effect the other way counts as inactive or inconclusive)", "in_short": "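Displacement of FITC-alphaIIb peptide (100 nM) from CIB1-GST (1 uM) is monitored by polarization in quantitative HTS format; buffer carries 5 mM CaCl2 and 125 mM NaCl at pH 7.4, incubations are at room temperature.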"}, "[14]": {"assay": "Cell Viability qHTS for small molecule stabilizers of the endoplasmic reticulum resident proteome (AID 1508629; active = well fitted curve in the direction sought with a large enough effect; an effect the other way counts as inactive or inconclusive;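 also: potency is read from the fitted curve at half-maximal effect; compound exposure about 46 h in total before the viability read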)", "conditions": "cell viability counter-screen, 100 nM thapsigargin for final 4 h"}}, "note": "Values joined by “and” are separate entries in the source; they are usually repeats but may differ in a detail not shown here. Equal values may be shown once. Inconclusive results are not listed. Where a call stands in place of a potency, no number is given. More than one record can exist for a structure, and the calls need not agree. Active and inactive are the calls of the source. Unless noted, calls follow the shape of the full dose curve."}
{"molecule": "CC(C)NCC(O)COc1cccc2[nH]ccc12", "note": "(configuration not stated)", "values": [{"measurement": "Potency", "setting": "[1]", "result": "inactive"}, {"measurement": "Potency", "setting": "[2]", "result": "inactive"}, {"measurement": "Potency", "setting": "[3]", "result": "inactive"}]}
{"molecule": "C[C@]12CC[C@H]3[C@@H](CCC4=CC(=O)CC[C@@H]43)[C@@H]1CC[C@@H]2OC(=O)CCc1ccccc1", "values": [{"measurement": "Potency", "setting": "[1]", "result": "inactive"}, {"measurement": "Potency", "setting": "[2]", "result": "inactive"}, {"measurement": "Potency", "setting": "[3]", "result": "inactive"}, {"measurement": "Potency", "setting": "[4]", "result": "inactive"}, {"measurement": "Potency", "setting": "[5]", "result": "inactive"}, {"measurement": "Potency", "setting": "[6]", "result": "inactive"}, {"measurement": "Potency", "setting": "[7]", "result": "inactive"}, {"measurement": "outcome", "setting": "[8]", "result": "inactive"}, {"measurement": "Potency", "setting": "[9]", "result": "27.5 µM (active)"}, {"measurement": "Potency", "setting": "[10]", "result": "inactive"}, {"measurement": "activity change, negative = inhibition", "setting": "[11]", "result": 2.01, "unit": "%"}]}
{"molecule": "C#CCN(C)[C@H](C)Cc1ccccc1", "values": [{"measurement": "Potency", "setting": "[1]", "result": "inactive"}, {"measurement": "Potency", "setting": "[2]", "result": "inactive"}, {"measurement": "Potency", "setting": "[3]", "result": "inactive"}, {"measurement": "Potency", "setting": "[4]", "result": "inactive"}, {"measurement": "Potency", "setting": "[5]", "result": "inactive"}, {"measurement": "outcome", "setting": "[12]", "result": "inactive"}, {"measurement": "Potency", "setting": "[6]", "result": "inactive"}, {"measurement": "Potency", "setting": "[7]", "result": "13.8 µM (active)"}, {"measurement": "Potency", "setting": "[9]", "result": "inactive"}, {"measurement": "Potency", "setting": "[10]", "result": "inactive"}, {"measurement": "Potency", "setting": "[11]", "result": "inactive"}, {"measurement": "activity change, negative = inhibition", "setting": "[11]", "result": -14, "unit": "%"}]}
{"molecule": "CC(C)C(=O)Nc1ccc([N+](=O)[O-])c(C(F)(F)F)c1", "values": [{"measurement": "Potency", "setting": "[1]", "result": "inactive"}, {"measurement": "Potency", "setting": "[2]", "result": "22.4 µM (active)"}]}
{"molecule": "CCC(C(N)=O)N1CCCC1=O", "note": "(configuration not stated)", "values": [{"measurement": "Potency", "setting": "[1]", "result": "inactive"}, {"measurement": "Potency", "setting": "[2]", "result": "inactive"}, {"measurement": "Potency", "setting": "[3]", "result": "inactive"}, {"measurement": "Potency", "setting": "[4]", "result": "inactive"}, {"measurement": "Potency", "setting": "[5]", "result": "inactive"}, {"measurement": "Potency", "setting": "[6]", "result": "inactive"}, {"measurement": "Potency", "setting": "[7]", "result": "inactive"}, {"measurement": "Potency", "setting": "[9]", "result": "inactive"}, {"measurement": "Potency", "setting": "[10]", "result": "inactive"}, {"measurement": "activity change, negative = inhibition", "setting": "[11]", "result": -16.2, "unit": "%"}]}
{"molecule": "CCCSc1ccc2nc(NC(=O)OC)[nH]c2c1", "values": [{"measurement": "Potency", "setting": "[1]", "result": "inactive"}, {"measurement": "Potency", "setting": "[2]", "result": "inactive"}]}
{"molecule": "OCCOc1ccccc1", "values": [{"measurement": "Potency", "setting": "[1]", "result": "inactive"}, {"measurement": "Potency", "setting": "[2]", "result": "inactive"}, {"measurement": "Potency", "setting": "[3]", "result": "inactive"}, {"measurement": "Potency", "setting": "[4]", "result": "inactive"}, {"measurement": "Potency", "setting": "[5]", "result": "inactive"}, {"measurement": "Potency", "setting": "[6]", "result": "inactive"}, {"measurement": "Potency", "setting": "[7]", "result": "inactive"}, {"measurement": "Potency", "setting": "[9]", "result": "inactive"}, {"measurement": "Potency", "setting": "[10]", "result": "inactive"}]}
{"molecule": "FC(F)(F)c1cccc(C2=CCN(CCc3ccc4ccccc4c3)CC2)c1", "values": [{"measurement": "Potency", "setting": "[1]", "result": "inactive"}, {"measurement": "Potency", "setting": "[2]", "result": "inactive"}, {"measurement": "Potency", "setting": "[3]", "result": "inactive"}, {"measurement": "Potency", "setting": "[4]", "result": "inactive"}, {"measurement": "Potency", "setting": "[5]", "result": "inactive"}, {"measurement": "Potency", "setting": "[6]", "result": "inactive"}, {"measurement": "Potency", "setting": "[7]", "result": "0.0098 µM (active)"}, {"measurement": "Potency", "setting": "[9]", "result": "inactive"}, {"measurement": "Potency", "setting": "[10]", "result": "inactive"}]}
{"molecule": "NCC(CC(=O)O)c1ccc(Cl)cc1", "note": "(configuration not stated)", "values": [{"measurement": "outcome", "setting": "[1]", "result": "inactive [at 0.573 µM]"}, {"measurement": "outcome", "setting": "[2]", "result": "inactive [at 0.573 µM]"}, {"measurement": "outcome", "setting": "[3]", "result": "inactive [at 0.573 µM]"}, {"measurement": "Potency", "setting": "[4]", "result": "inactive"}, {"measurement": "Potency", "setting": "[13]", "result": "inactive"}, {"measurement": "activity change, negative = inhibition", "setting": "[5]", "result": "5.6% [at 1.07 µM] (inactive)"}, {"measurement": "outcome", "setting": "[12]", "result": "inactive"}, {"measurement": "% pathology change, negative = correction", "setting": "[6]", "result": "14.6% [at 0.369 µM] (inactive)"}, {"measurement": "activity change, negative = inhibition", "setting": "[7]", "result": "14.3% [at 0.91 µM] (inactive)"}, {"measurement": "activity change, negative = inhibition", "setting": "[9]", "result": "15.7% [at 0.91 µM] (inactive)"}, {"measurement": "activity change, negative = cytotoxicity", "setting": "[10]", "result": "1.92% [at 0.702 µM] (inactive)"}, {"measurement": "activity change, negative = inhibition", "setting": "[11]", "result": "0.754% [at 0.702 µM]"}]}
{"molecule": "CC(C)(C)NCC(O)c1cc(Cl)c(N)c(Cl)c1", "note": "(configuration not stated)", "values": [{"measurement": "Potency", "setting": "[1]", "result": "inactive"}, {"measurement": "Potency", "setting": "[2]", "result": "inactive"}, {"measurement": "Potency", "setting": "[3]", "result": "inactive"}, {"measurement": "Potency", "setting": "[4]", "result": "inactive"}, {"measurement": "Potency", "setting": "[5]", "result": "inactive"}, {"measurement": "outcome", "setting": "[12]", "result": "inactive"}, {"measurement": "Potency", "setting": "[6]", "result": "inactive"}, {"measurement": "Potency", "setting": "[9]", "result": "inactive"}, {"measurement": "Potency", "setting": "[10]", "result": "inactive"}, {"measurement": "activity change, negative = inhibition", "setting": "[11]", "result": 0.184, "unit": "%"}]}
{"molecule": "Oc1cccc2cccnc12", "values": [{"measurement": "Potency", "setting": "[1]", "result": "inactive"}, {"measurement": "Potency", "setting": "[2]", "result": "inactive and 3.55 µM (active)"}, {"measurement": "Potency", "setting": "[3]", "result": "inactive"}, {"measurement": "Potency", "setting": "[4]", "result": "inactive"}, {"measurement": "Potency", "setting": "[5]", "result": "inactive"}, {"measurement": "Potency", "setting": "[14]", "result": "20 µM (active)"}, {"measurement": "outcome", "setting": "[12]", "result": "inactive"}, {"measurement": "Potency", "setting": "[6]", "result": "31.6 µM (active) and inactive"}, {"measurement": "Potency", "setting": "[7]", "result": "inactive"}, {"measurement": "outcome", "setting": "[8]", "result": "inactive"}, {"measurement": "Potency", "setting": "[10]", "result": "inactive"}, {"measurement": "activity change, negative = inhibition", "setting": "[11]", "result": -23.4, "unit": "%"}]}
